Shown are actives, neighbours in structure and some others; about 7.6% of the full set was active somewhere.
RORgamma inh: blocks mouse ROR gamma transcriptional activity | AID 2551 | Drosophila S2 Gal4-RORgamma UAS-luciferase reporter, 20 h | P51450 | 310,000 compounds, 5.4% hits | Potency, µM (doses to about 53.6 µM), without a hit: at the top dose activity change, negative = inhibition, actives largely listed as inhibitors; further: potency means the concentration at half of the fitted maximal effect; on the % scale 0 is the no-effect control and ±100 the full control effect; nearly all actives have a fitted effect of over 60% in size
Target sequence (P51450 whole entry, looked up, the tested form may be a part): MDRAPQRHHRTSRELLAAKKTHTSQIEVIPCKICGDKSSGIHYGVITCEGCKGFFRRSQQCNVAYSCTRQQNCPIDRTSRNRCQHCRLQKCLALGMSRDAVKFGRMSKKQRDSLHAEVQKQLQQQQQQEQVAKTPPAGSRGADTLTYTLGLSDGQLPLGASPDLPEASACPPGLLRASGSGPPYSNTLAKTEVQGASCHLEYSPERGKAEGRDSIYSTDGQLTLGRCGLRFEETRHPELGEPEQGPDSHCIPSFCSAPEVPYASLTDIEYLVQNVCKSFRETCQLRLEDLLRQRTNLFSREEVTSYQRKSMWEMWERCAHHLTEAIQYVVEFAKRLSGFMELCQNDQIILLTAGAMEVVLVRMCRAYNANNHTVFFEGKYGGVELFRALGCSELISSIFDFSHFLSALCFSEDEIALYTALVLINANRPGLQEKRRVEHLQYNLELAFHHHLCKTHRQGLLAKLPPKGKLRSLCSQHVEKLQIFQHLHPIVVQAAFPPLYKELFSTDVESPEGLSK
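Compounds are pin-transferred onto Drosophila Schneider cells expressing a copper-inducible Gal4–ROR gamma transactivation domain fusion. After 1 hr, copper sulfate is added to 700 uM final; luciferase is read 20 hr later.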
Giardia killer: kills Giardia lamblia. AID 540267. 340,000 compounds, 0.15% hits. activity change, % at 7.66 µM, hits read low. Giardia lamblia trophozoite viability; in the data active means activity change below about -80%; inconclusive means between about -30% and that limit;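 further: parasites exposed to compound for two days anaerobically before the ATP read; on the % scale 0 is the no-effect control and ±100 the full control effect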
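Anaerobic 48 hrs incubation at 37 deg C of 100 trophozoites/well with test compounds; ATPLite 1-Step luminescence, 15-30 min RT, reports cellular ATP as viability.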
ELG1 DNA repair: blocks ELG1-dependent DNA repair in HEK293T cells; HEK293T ELG1-luciferase reporter, luminescence, 16 h; DNA damage induced by 5-fluorouridine; 330,000 compounds, 2.3% hits; AID 504467; Potency, µM (top dose mostly 46.1 µM), without a hit: at the top dose activity change, negative = inhibition, most hits filed as inhibitors; further: potency means the concentration at half of the fitted maximal effect; on the % scale 0 is the no-effect control and ±100 the full control effect; nearly all actives have a fitted effect of over 55% in size
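In this reporter screen, reduction of luminescence relative to DMSO vehicle indicated activity. Compounds and 5-fluorouridine were added together to 2,000 cells per well, incubated for 16 hr at 37 °C, then developed with ONE-Glo.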
VP16 counter: counter-screen for ROR gamma inhibitors: Gal4-VP16 reporter; Drosophila S2 Gal4-VP16 UAS-luciferase, luminescence, 20 h; Potency, µM (doses to about 53.6 µM), inactives show at the top dose activity, negative = inhibition, hits mostly inhibitors; 310,000 compounds, 3.5% hits; AID 2546;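 further: Gal4-VP16 expression switched on by copper sulfate through the metallothionein promoter; potency means the concentration at half of the fitted maximal effect; on the % scale 0 is the no-effect control and ±100 the full control effect; nearly all actives have a fitted effect of over 50% in size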
p53 reactivation: restores transcriptional activity of mutant p53. H1299 p53-A138V BP100-luciferase reporter, luminescence, 24 h. Potency, µM (top dose mostly 92.2 µM), without a hit: top-dose activity change, positive = activation, actives largely listed as activators. 320,000 compounds, 0.063% hits. AID 504706; further: potency means the concentration at half of the fitted maximal effect; % of control where 0% means no effect; nearly all actives have a fitted effect of over 45% in size
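H1299 (p53-null), stable ts p53-A138V + BP100-Luc; 1000 cells/well, Opti-MEM/10% FBS; cpd 4 pt, 1:5; 24 h, 37 deg C, 5% CO2; detection reagent 10 min RT; luminescence.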
BRCA1 expr act: activators of BRCA1 expression. 380,000 compounds, 1.1% hits. MCF7-BRCA1-FFLuc reporter, luminescence, 48 h; response scale: scaled: vehicle 0%, 10 µM genistein 100%. Potency, µM (doses to about 46.1 µM), for the others: top-dose activation, actives largely listed as activators; further: potency means the concentration at half of the fitted maximal effect; nearly all actives have a fitted effect of over 80% in size
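48 h compound treatment of MCF7-BRCA1-FFLuc cells (phenol-red free MEM, 37 °C), then 15 min with luciferase substrate and luminescence imaging.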
Numbers without * were called inactive; ? = inconclusive; . = no result shown; [ ] = dose if it differs, or a comment. Unless noted, the call rests on the fitted dose curve; in most records, active means well fitted curve in the direction sought with a large enough effect; inconclusive means small, poorly fitted or top-dose-only effect, or another doubt; inactive means no such curve, though single readings can be large; an effect the other way counts as inactive or inconclusive.

SMILES | RORgamma inh | Giardia killer | ELG1 DNA repair | VP16 counter | p53 reactivation | BRCA1 expr act
CCCCn1cnc2c(SCc3ccccc3)nc(N)nc21 | . | -25.2 | . | . | . | 7.08µM*
CCOc1ccc(N2C(=O)c3ccccc3C2O)cc1 (configuration not stated) | ? | -1.1 | ? | 3.7% | ? | 6.31µM*
CC(C)C[C@H]1CN(CCCC[C@H]2CNC(=O)C(=O)N2Cc2ccccc2)C(=O)C(=O)N1CCc1ccccc1 | . | . | . | . | . | 2.5%
Cc1ccc(-n2cccc2C(=O)NS(=O)(=O)c2ccc(C)cc2)cc1 | 17.6% | 10.2 | 0.0% | 3.8% | -0.4% | 2.1%
S=C(N/N=C/c1ccccc1)N1CCOCC1 | 0.398µM* | -2.4 | ? | 2.51µM* | 24.4% | -50.1%
COC(=O)C1=C(C)NC(=S)NC1c1ccc(-c2ccccc2C(=O)OC)o1 (configuration not stated) | 17.8µM* | 20.9 | -1.2% | -18.5% | -5.1% | -21.3%
CCOC(=O)c1c(NC(=O)C2CCCO2)sc(C(N)=O)c1C (configuration not stated) | -5.1% | 5.1 | -3.0% | -15.9% | -7.2% | -19.2%
COc1ccccc1N1CCN(/N=C/c2ccc([N+](=O)[O-])cc2)CC1 | ? | -0.4 | ? | ? | . | 5.01µM*
CC1=C(CO)C(=O)OC([C@@H](C)C2CC[C@H]3C4C[C@H]5O[C@]56[C@@H](O)C=CC(=O)[C@]6(C)C4CC[C@]23C)C1 (some centres not stated) | ? | 13.6 | 9.2µM* | ? | -14.5% | -87.2%
CCn1c(C(=O)N2CCCC(C(=O)O)C2)cc2sccc21 (configuration not stated) | 34.1% | -9.5 | -1.0% | 2.6% | 2.8% | -0.2%
CC(=O)c1ccc(NC(=O)CSc2nccn2CCc2ccccc2)cc1 | 8.5% | 7.1 | ? | 19.3% | ? | 12.6µM*
CCN(CC)S(=O)(=O)c1ccc(/C(O)=C(\C#N)c2nc3ccccc3n2C)cc1 | 2.82µM* | 11.6 | ? | 5.62µM* | -5.9% | -64.0%
CC1=CC(=O)C(C(C)C)=C/C1=N/OC(=O)c1cccc([N+](=O)[O-])c1 | 1µM* | -6.9 | -5.7% | ? | -8.1% | -1.4%
CCn1cc(C(=O)O)c(=O)c2cc(F)c(N3CCN(C(=S)NC(=O)c4ccc(OC)cc4)CC3)cc21 | ? | -10.9 | -5.0% | -6.9% | -0.4% | 2.1%
O=C(O)c1cc(-c2ccc3c(c2)OCO3)nc2ccccc12 | -5.2% | -24.5 | ? | -12.2% | 9.4% | 25.2%
Cn1cccc1/C=N/n1c(-c2ccc(Cl)cc2Cl)n[nH]c1=S | 2.82µM* | 11.4 | 11.5% | ? | -7.6% | -41.2%
O=C(O)/C=C/C(=O)NCCC1=CCCCC1 | 0.1% | -8.2 | 13.1% | -7.2% | -2.2% | -8.8%
N#Cc1ccc(C(=O)CSc2nnc(-c3ccc(C(F)(F)F)cn3)s2)cc1 | -7.0% | -15.5 | 0.0% | -5.4% | -1.4% | -3.6%
COc1cccc2cc(CC(=O)c3cc(C)ccc3C)c(=O)oc12 | 32.5% | 3.8 | -0.7% | 28.4% | 11.9% | 98.0%
Cc1ccc(NNC(=O)c2sccc2Cl)c(C)c1 | . | -6.0 | . | . | . | -1.5%
COc1ccc(NC(=O)C2CCC2)cc1S(=O)(=O)Nc1cc(C)ccc1Br | . | 4.6 | 23.1µM* | . | 1.5% | -36.7%
CC(=O)Oc1ccccc1/C=C/c1nc2ccccc2c(=O)o1 | 8.91µM* | ? | -15.1% | 10µM* | -9.3% | -60.2%
O=C1CCCC(O)=C1N=Nc1cccc(C(=O)O)c1 | -22.0% | 12.5 | ? | 6.0% | -4.1% | -10.1%
O=S(=O)(c1cc(F)ccc1F)N1CCC2(CC1)OCCO2 | 17.8% | -9.5 | ? | 1.4% | 26.1% | 13.4%
COc1ccccc1C(=O)NNC(=O)C(=O)Nc1ccc(C)c(Cl)c1 | ? | 2.9 | -3.9% | -17.6% | 2.0% | -11.3%
SMILES | RORgamma inh | Giardia killer | ELG1 DNA repair | VP16 counter | p53 reactivation | BRCA1 expr act
Cc1cc2cc(CN(Cc3ccc4c(c3)OCO4)C(=O)c3cnccn3)c3nnnn3c2cc1C | 17.3% | -17.7 | 16.4µM* | 11.0% | 6.7% | -23.6%
O=C(Nc1ccc(Cl)cc1)Nc1cccc(C(=O)O)c1 | 3.16µM* | -17.2 | ? | 1.41µM* | -11.1% | ?
COc1ccc(CNC(=S)NCc2ccc(OC(C)C)cc2)cc1 | ? | 3.0 | -0.9% | -22.0% | 13.3% | 1.8%
Cc1ccc(OCc2ccc([N+](=O)[O-])cc2)c([N+](=O)[O-])n1 | 10.0% | ? | -7.5% | -2.4% | -2.8% | 5.01µM*
COc1ccc(C(=O)N2CCC(n3nccc3NC(=O)C3CCOC3)CC2)cc1 (configuration not stated) | -2.6% | -7.9 | 6.8% | 0.2% | -8.2% | -0.1%
CCNC(=S)Nc1ccc(C)c(Cl)c1 | 7.08µM* | -27.4 | -0.1% | ? | 4.3% | 5.3%
CC1(C)CC(CC(=O)O)(c2ccc(Cl)cc2)CCO1 (configuration not stated) | 3.3% | 7.9 | 2.8% | 9.1% | -4.4% | 8.3%
COc1cc2c(cc1OC)n(CC(=O)Nc1ccccc1)c(=O)n1nc(-c3ccccc3)nc21 | . | . | . | . | . | 0.0%
COCCn1c(=O)c(-c2cc(F)cc(F)c2)nc2cnc(N3CCOCC3)nc21 | -35.0% | . | . | -0.5% | . | .
Cc1ccc(S(=O)c2snnc2C)cc1 (configuration not stated) | 4.5% | 6.8 | -5.5% | -6.0% | 12.6% | -27.1%
COc1cccc(-c2cccc(-c3nc(C(=O)NCc4ccc(Oc5ccccc5)cc4)cc4c3[C@H](CCO)N(S(=O)C(C)(C)C)C4)c2)c1 (some centres not stated) | . | . | . | . | . | 5.2%
COc1ccc(N2C(=O)c3ccccc3NC23CCCC3)cc1 | -5.7% | -27.1 | ? | -3.7% | 14.7% | 6.31µM*
S=C(Nc1ccccc1)N1CCCCC1 | 11.2µM* | 8.9 | -0.6% | -17.4% | 9.9% | 2.7%
Cc1ccc2c(=O)cc(C(F)F)oc2c1 | -21.0% | 4.1 | 29.2% | 3.7% | -2.6% | 16.0%
O=C(Nc1ccc(Cl)cc1)N(Cc1nc2ccccc2c(=O)[nH]1)Cc1cccs1 | ? | -13.3 | 18.4µM* | ? | 17.5% | -50.4%
CCOc1ccc(C(=O)Nc2ccc(Cl)cn2)cc1Cl | -34.1% | -1.4 | ? | ? | 7.4% | 6.31µM*
O=C(CSc1nnc(-c2cccnc2)n1Cc1ccco1)Nc1nc(-c2ccc(F)cc2)cs1 | ? | 12.9 | 20.6µM* | 2.7% | 7.2% | -60.3%
Cc1ccc(S(=O)(=O)CC(CN2CCCCC2)N2CCCCC2)cc1 (configuration not stated) | 2.82µM* | 6.5 | ? | -18.7% | -9.6% | -97.7%

From PubChem BioAssay
